Results from PubChem BioAssay AID1159580 (chemical genetic matrix, 2015).
“And” between values parts separate entries of the source, which are not always exact repeats. Equal entries are not always repeated. Among all 5,500 compounds or so, about 2,000 (36%) were called active. Another 18% or so got no clear call; they are omitted. No stated cut-off is given here; in the data, active means normalized growth mostly below about 0.91 (no sharp cut-off); inconclusive means no clear call, values can overlap the other calls; inactive means mostly above about 0.92. The list shows a part of the results.

Assay: chemical genetic growth profiling, strain panel (AID 1159580);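 further: tested at 20 µM; growth read once vehicle control cultures reached saturation at 30 °C; 1 = growth at the plate median or of vehicle wells; lower values mean less growth of the strain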
Settings: growth OD

Measured: normalized growth

CC(=O)OC/C=C(C)/C=C/C=C(C)/C=C/C1=C(C)CCCC1(C)C
inactive: S. cerevisiae deletion strains, locus YAL013W, strain DEP1, hits give low values 1.02 | S. cerevisiae deletion strains, locus YBR021W, strain FUR4, hits give low values 1.03 | S. cerevisiae deletion strains, locus YBR229C, strain ROT2, hits give low values 1.02 | S. cerevisiae deletion strains, locus YCL029C, strain bik1, hits give low values 1 | S. cerevisiae deletion strains, locus YDL035C, strain GPR1, hits give low values 1.01 | S. cerevisiae deletion strains, locus YDL074C, strain BRE1, hits give low values 1.03 | S. cerevisiae deletion strains, locus YDL101C, strain DUN1, hits give low values 1.03 | S. cerevisiae deletion strains, locus YDL134C, strain PPH21, hits give low values 1 | S. cerevisiae deletion strains, locus YDL185W, strain tfp1, hits give low values 0.992 | S. cerevisiae deletion strains, locus YDL192W, strain arf1, hits give low values 0.994 | S. cerevisiae deletion strains, locus YDR101C, strain arx1, hits give low values 0.988 | S. cerevisiae deletion strains, locus YDR150W, strain NUM1, hits give low values 1.01 | S. cerevisiae deletion strains, locus YDR162C, strain NBP2, hits give low values 1.01 | S. cerevisiae deletion strains, locus YDR318W, strain mcm21, hits give low values 1 | S. cerevisiae deletion strains, locus YDR388W, hits give low values 0.994 | S. cerevisiae deletion strains, locus YDR502C, strain sam2, hits give low values 0.996 | S. cerevisiae deletion strains, locus YEL061C, strain CIN8, hits give low values 1.02 | S. cerevisiae deletion strains, locus YER110C, hits give low values 0.992 | S. cerevisiae deletion strains, locus YER155C, strain BEM2, hits give low values 1.02 | S. cerevisiae deletion strains, locus YER167W, strain BCK2, hits give low values 1.02 | S. cerevisiae deletion strains, locus YGL078C, strain dbp3, hits give low values 0.982 | S. cerevisiae deletion strains, locus YGL086W, strain mad1, hits give low values 1 | S. cerevisiae deletion strains, locus YGL248W, strain PDE1, hits give low values 1.03 | S. cerevisiae deletion strains, locus YGR078C, strain PAC10, hits give low values 1.04 | S. cerevisiae deletion strains, locus YGR135W, strain pre9, hits give low values 0.984 | S. cerevisiae deletion strains, locus YGR252W, strain gcn5, hits give low values 0.982 | S. cerevisiae deletion strains, locus YHR030C, strain SLT2, hits give low values 1.02 and 1.06 | S. cerevisiae deletion strains, locus YHR079C, strain IRE1 (second series), hits give low values 1 | S. cerevisiae deletion strains, locus YHR079C, strain IRE1, hits give low values 1.06 | S. cerevisiae deletion strains, locus YHR094C, strain hxt1, hits give low values 0.991 | S. cerevisiae deletion strains, locus YHR129C, strain ARP1, hits give low values 1.02 | S. cerevisiae deletion strains, locus YHR200W, strain rpn10, hits give low values 0.999 | S. cerevisiae deletion strains, locus YIL066C, strain RNR3, hits give low values 1.02 | S. cerevisiae deletion strains, locus YIL073C, strain SPO22, hits give low values 1.02 | S. cerevisiae deletion strains, locus YIL125W, strain kgd1, hits give low values 0.992 | S. cerevisiae deletion strains, locus YIR030C, strain dcg1, hits give low values 0.994 | S. cerevisiae deletion strains, locus YJL095W, strain BCK1, hits give low values 1.05 and 1.04 | S. cerevisiae deletion strains, locus YJL134W, strain LCB3, hits give low values 1.02 | S. cerevisiae deletion strains, locus YJL168C, strain set2, hits give low values 0.999 | S. cerevisiae deletion strains, locus YJL187C, strain SWE1 (second series), hits give low values 1.02 | S. cerevisiae deletion strains, locus YJR043C, strain POL32, hits give low values 1.02 | S. cerevisiae deletion strains, locus YJR066W, strain TOR1, hits give low values 0.959 | S. cerevisiae deletion strains, locus YJR075W, strain HOC1, hits give low values 1.03 | S. cerevisiae deletion strains, locus YKL009W, strain mrt4, hits give low values 1.01 | S. cerevisiae deletion strains, locus YKL068W, hits give low values 1 | S. cerevisiae deletion strains, locus YKL085W, strain MDH1 (second series), hits give low values 0.993 | S. cerevisiae deletion strains, locus YKL085W, strain MDH1, hits give low values 0.993 | S. cerevisiae deletion strains, locus YKL190W, strain CNB1, hits give low values 1.01 | S. cerevisiae deletion strains, locus YKR001C, strain vps1, hits give low values 0.999 | S. cerevisiae deletion strains, locus YLR039C, strain RIC1, hits give low values 1.05 | S. cerevisiae deletion strains, locus YLR058C, strain SHM2, hits give low values 1.01 | S. cerevisiae deletion strains, locus YLR102C, strain apc9, hits give low values 1 | S. cerevisiae deletion strains, locus YLR113W, strain HOG1, hits give low values 0.981 | S. cerevisiae deletion strains, locus YLR262C, strain YPT6, hits give low values 1.03 | S. cerevisiae deletion strains, locus YLR268W, strain sec22, hits give low values 1.01 | S. cerevisiae deletion strains, locus YLR330W, strain CHS5, hits give low values 1.02 | S. cerevisiae deletion strains, locus YLR342W, strain FKS1 (second series), hits give low values 0.986 | S. cerevisiae deletion strains, locus YLR371W, strain rom2, hits give low values 1 | S. cerevisiae deletion strains, locus YLR418C, strain cdc73, hits give low values 0.986 | S. cerevisiae deletion strains, locus YML016C, strain PPZ1, hits give low values 1.01 | S. cerevisiae deletion strains, locus YML032C, strain rad52, hits give low values 0.998 | S. cerevisiae deletion strains, locus YML124C, strain tub3, hits give low values 0.999 | S. cerevisiae deletion strains, locus YMR078C, strain ctf18, hits give low values 1.01 | S. cerevisiae deletion strains, locus YMR223W, strain ubp8, hits give low values 1.01 | S. cerevisiae deletion strains, locus YMR307W, strain GAS1, hits give low values 0.898 | S. cerevisiae deletion strains, locus YNL067W, strain RPL9B, hits give low values 1.03 | S. cerevisiae deletion strains, locus YNL183C, strain NPR1, hits give low values 0.953 | S. cerevisiae deletion strains, locus YNL233W, strain BNI4, hits give low values 1.05 | S. cerevisiae deletion strains, locus YNL250W, strain rad50, hits give low values 0.989 | S. cerevisiae deletion strains, locus YNL271C, strain bni1, hits give low values 0.988 | S. cerevisiae deletion strains, locus YNL298W, strain CLA4, hits give low values 0.981 | S. cerevisiae deletion strains, locus YNL307C, strain MCK1, hits give low values 1 | S. cerevisiae deletion strains, locus YNL322C, strain KRE1, hits give low values 1.02 | S. cerevisiae deletion strains, locus YNR052C, strain pop2, hits give low values 0.996 | S. cerevisiae deletion strains, locus YOL006C, strain TOP1, hits give low values 1.06 | S. cerevisiae deletion strains, locus YOL012C, strain htz1 1.19 | S. cerevisiae deletion strains, locus YOL147C, strain pex11, hits give low values 0.997 | S. cerevisiae deletion strains, locus YOR061W, strain CKA2, hits give low values 1.01 | S. cerevisiae deletion strains, locus YOR069W, strain VPS5, hits give low values 1.02 | S. cerevisiae deletion strains, locus YOR136W, strain idh2, hits give low values 1 | S. cerevisiae deletion strains, locus YOR144C, strain elg1, hits give low values 0.998 | S. cerevisiae deletion strains, locus YOR184W, strain ser1, hits give low values 0.998 | S. cerevisiae deletion strains, locus YOR231W, strain MKK1, hits give low values 1.04 | S. cerevisiae deletion strains, locus YOR316C, strain cot1, hits give low values 0.999 | S. cerevisiae deletion strains, locus YPL241C, strain CIN2, hits give low values 1.01 | S. cerevisiae deletion strains, locus YPL256C, strain CLN2, hits give low values 1.08 | S. cerevisiae deletion strains, locus YPR119W, strain clb2, hits give low values 1 | S. cerevisiae deletion strains, locus YPR141C, strain kar3, hits give low values 0.992 | S. cerevisiae deletion strains, locus YPR163C, strain tif3, hits give low values 0.994 | S. cerevisiae deletion strains, locus YPR167C, strain met16, hits give low values 1 | S. cerevisiae deletion strains, strain wtn01, hits give low values 0.995 | S. cerevisiae strains, strain wild type, hits give low values 1.02
